In the supplement of paper PMC6897291:

Assays:
RIVA [1] = assay: growth inhibition by drug plus 177Lu-lilotomab satetraxetan (1 - RLU/untreated control) (fraction); higher = stronger inhibition; settings: 177Lu-lilotomab satetraxetan 0.5 ug/ml
Procedure, shortened: (§1)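 A radiolabelled anti-CD37 antibody conjugate (~600 MBq/mg) was applied for 18 h at 0.5 µg/ml to RIVA and 1 µg/ml to U-2932 cells, with untreated cells run alongside. All cells were washed and seeded at 3,000 cells/well onto library-printed plates at 10/100 nM (RIVA) or 10/1,000 nM (U-2932). Growth inhibition was based on RealTime-Glo luminescence compared with untreated no-drug wells. Daily reads began on day 3 after 1 h at 37°C, with each value being 1 − RLU/mean of the 48 such wells on that plate.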

U-2932 [2] = assay: growth inhibition by drug alone (1 - RLU/untreated control) (fraction); higher = stronger inhibition; settings: 177Lu-lilotomab satetraxetan 0 ug/ml
Procedure, shortened: as §1

RIVA [3] = assay: as above; settings: 177Lu-lilotomab satetraxetan 0 ug/ml
Procedure, shortened: as §1

U-2932 [4] = assay: growth inhibition by drug plus 177Lu-lilotomab satetraxetan (1 - RLU/untreated control) (fraction); higher = stronger inhibition; settings: 177Lu-lilotomab satetraxetan 1 ug/ml
Procedure, shortened: as §1

Row | SMILES | growth inhibition by drug plus 177Lu-lilotomab satetraxetan (RIVA [1]; 100 nM, time (day): 5) | growth inhibition by drug plus 177Lu-lilotomab satetraxetan (RIVA [1]; 100 nM, time (day): 6) | growth inhibition by drug alone (U-2932 [2]; 10 nM, time (day): 3) | growth inhibition by drug alone (U-2932 [2]; 10 nM, time (day): 4) | growth inhibition by drug alone (U-2932 [2]; 10 nM, time (day): 5) | growth inhibition by drug alone (U-2932 [2]; 10 nM, time (day): 6) | growth inhibition by drug alone (U-2932 [2]; 1000 nM, time (day): 3) | growth inhibition by drug alone (U-2932 [2]; 1000 nM, time (day): 4) | growth inhibition by drug alone (U-2932 [2]; 1000 nM, time (day): 5) | growth inhibition by drug alone (U-2932 [2]; 1000 nM, time (day): 6) | growth inhibition by drug alone (RIVA [3]; 10 nM, time (day): 3) | growth inhibition by drug alone (RIVA [3]; 10 nM, time (day): 4) | growth inhibition by drug alone (RIVA [3]; 10 nM, time (day): 5) | growth inhibition by drug alone (RIVA [3]; 10 nM, time (day): 6) | growth inhibition by drug alone (RIVA [3]; 100 nM, time (day): 3) | growth inhibition by drug alone (RIVA [3]; 100 nM, time (day): 4) | growth inhibition by drug alone (RIVA [3]; 100 nM, time (day): 5) | growth inhibition by drug alone (RIVA [3]; 100 nM, time (day): 6) | growth inhibition by drug plus 177Lu-lilotomab satetraxetan (U-2932 [4]; 10 nM, time (day): 3) | growth inhibition by drug plus 177Lu-lilotomab satetraxetan (U-2932 [4]; 10 nM, time (day): 4) | growth inhibition by drug plus 177Lu-lilotomab satetraxetan (U-2932 [4]; 10 nM, time (day): 5) | growth inhibition by drug plus 177Lu-lilotomab satetraxetan (U-2932 [4]; 10 nM, time (day): 6) | growth inhibition by drug plus 177Lu-lilotomab satetraxetan (U-2932 [4]; 1000 nM, time (day): 3) | growth inhibition by drug plus 177Lu-lilotomab satetraxetan (U-2932 [4]; 1000 nM, time (day): 4) | growth inhibition by drug plus 177Lu-lilotomab satetraxetan (U-2932 [4]; 1000 nM, time (day): 5) | growth inhibition by drug plus 177Lu-lilotomab satetraxetan (U-2932 [4]; 1000 nM, time (day): 6) | growth inhibition by drug plus 177Lu-lilotomab satetraxetan (RIVA [1]; 10 nM, time (day): 3) | growth inhibition by drug plus 177Lu-lilotomab satetraxetan (RIVA [1]; 10 nM, time (day): 4) | growth inhibition by drug plus 177Lu-lilotomab satetraxetan (RIVA [1]; 10 nM, time (day): 5) | growth inhibition by drug plus 177Lu-lilotomab satetraxetan (RIVA [1]; 10 nM, time (day): 6) | growth inhibition by drug plus 177Lu-lilotomab satetraxetan (RIVA [1]; 100 nM, time (day): 3) | growth inhibition by drug plus 177Lu-lilotomab satetraxetan (RIVA [1]; 100 nM, time (day): 4)
1 | C=CC(=O)Nc1cccc(Oc2nc(Nc3ccc(N4CCN(C)CC4)cc3OC)ncc2Cl)c1 | 0.299 | 0.321 |  |  |  |  |  |  |  |  |  |  |  |  |  |  |  |  |  |  |  |  |  |  |  |  |  |  |  |  |  | 
2 | Oc1nc(-c2ccc(C(F)(F)F)cc2)nc2c1CSCC2 | 0.521 | 0.496 | 0.0264 | 0.0499 | -0.0107 | -0.0367 | 0.0107 | 0.081 | 0.0386 | -0.0985 | -0.012 | -0.067 | -0.12 | -0.313 | -0.101 | -0.117 | -0.135 | -0.199 | -0.00592 | 0.0339 | 0.0301 | 0.0994 | -0.0747 | 0.0641 | 0.0547 | 0.062 | 0.347 | 0.483 | 0.51 | 0.519 | 0.424 | 0.518
3 | CS(=O)(=O)N1CCc2c(-c3cnc(N)nc3)nc(N3CCOCC3)nc21 | 0.439 | 0.428 | 0.149 | 0.108 | -0.0352 | -0.0152 | 0.351 | 0.362 | 0.336 | 0.366 | 0.14 | 0.0286 | -0.0356 | -0.278 | 0.291 | 0.165 | 0.108 | 0.0361 | 0.0821 | 0.0867 | 0.0957 | 0.135 | 0.216 | 0.214 | 0.223 | 0.326 | 0.395 | 0.499 | 0.537 | 0.543 | 0.451 | 0.434
4 | O=C(O)c1ccc2c(c1)nc(Nc1cccc(Cl)c1)c1ccncc12 [cx-4945 (Silmitasertib)] | 0.487 | 0.468 | 0.0111 | -0.0226 | -0.00497 | 0.0386 | 0.0436 | 0.0306 | -0.0126 | -0.0489 | -0.142 | -0.128 | -0.161 | -0.291 | 0.0492 | -0.00845 | -0.0374 | -0.111 | 0.0376 | 0.0473 | 0.0445 | 0.189 | 0.0211 | 0.0508 | 0.0545 | 0.159 | 0.409 | 0.518 | 0.528 | 0.542 | 0.413 | 0.47
5 | CN(C)C/C=C/C(=O)Nc1cc2c(Nc3ccc(F)c(Cl)c3)ncnc2cc1O[C@H]1CCOC1 [Afatinib (BIBW2992)] | 0.493 | 0.456 | 0.0755 | 0.0672 | 0.0124 | -0.039 | 0.0101 | 0.0989 | 0.0569 | 0.0902 | 0.0532 | -0.016 | -0.0806 | -0.333 | -0.091 | -0.147 | -0.146 | -0.262 | 0.0397 | 0.0532 | 0.0798 | 0.0941 | -0.123 | 0.0652 | 0.0526 | 0.121 | 0.437 | 0.523 | 0.544 | 0.558 | 0.389 | 0.492
6 | c1ccc2c(-c3cnn4cc(-c5ccc(N6CCNCC6)cc5)cnc34)ccnc2c1 | 0.431 | 0.436 | -0.114 | -0.118 | -0.0883 | 0.0163 | -0.0225 | -0.0275 | -0.0302 | 0.125 | -0.24 | -0.273 | -0.265 | -0.249 | -0.167 | -0.254 | -0.224 | -0.213 | -0.113 | -0.0441 | 0.0116 | 0.0932 | -0.0291 | -0.0174 | 0.0152 | 0.209 | 0.399 | 0.521 | 0.544 | 0.537 | 0.307 | 0.408
7 | C=C1/C(=C\C=C2/CCC[C@]3(C)[C@@H]([C@H](C)/C=C/[C@H](C)C(C)C)CC[C@@H]23)C[C@@H](O)C[C@@H]1O [Doxercalciferol (Hectorol)] | 0.563 | 0.571 | 0.174 | 0.125 | 0.0899 | 0.0598 | 0.106 | 0.132 | 0.147 | 0.128 | 0.187 | 0.183 | 0.177 | 0.0541 | 0.0648 | 0.127 | 0.103 | 0.0636 | 0.15 | 0.183 | 0.229 | 0.36 | 0.0716 | 0.176 | 0.182 | 0.287 | 0.484 | 0.601 | 0.615 | 0.639 | 0.47 | 0.55
8 | O=C(c1cc(Cc2n[nH]c(=O)c3ccccc23)ccc1F)N1CCN(C(=O)C2CC2)CC1 [Olaparib (AZD2281)] | 0.505 | 0.533 | 0.0127 | -0.023 | -0.0205 | 0.0558 | -0.0113 | 0.025 | 0.0248 | 0.0776 | -0.144 | -0.15 | -0.137 | -0.143 | -0.228 | -0.239 | -0.25 | -0.231 | -0.0255 | 0.035 | 0.0896 | 0.188 | 0.0503 | 0.108 | 0.156 | 0.315 | 0.539 | 0.593 | 0.618 | 0.613 | 0.39 | 0.482
